PubChem BioAssay (NCATS)
Results filed as inconclusive are left out. Where a call stands in place of a potency, no number is given. Values without a mark were called inactive. Calls of active or inactive are those of the source. Calls come from the whole dose curve; as a rule, active = well fitted curve in the direction sought with a large enough effect; inconclusive = small, poorly fitted or top-dose-only effect, or another doubt; inactive = no such curve, though single readings can be large; an effect the other way counts as inactive or inconclusive.

Experiments:
[1] = system: KB-3-1; assay: Cytotoxic Profiling of Annotated Libraries Using Quantitative High-Throughput Screening (AID 1296008); settings: Five cell lines viability, CellTiter-Glo ATP luminescence, 48-72 h; max response: stronger effect = lower value; note: nearly all actives have a fitted effect of over 60% in size
How it was run: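 Cells exposed to compounds for 48 or 72 hr at 37 degrees Celsius. Viability read as ATP-coupled luminescence with CellTiter-Glo after 10 min at room temperature.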

[2] = system: MCC-13; assay: qHTS assay to identify novel small-molecules to repurpose for Merkel cell carcinoma treatment (AID 1296009); settings: MCC and control cell lines, CellTiter-Glo viability, 72 h; series mostly up to 46 µM; note: nearly all actives have a fitted effect of over 60% in size; note: potency is the fitted concentration of half-maximal effect
How it was run: (§1)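 Dose-response viability screen; 72 hr exposure at 37 degree celsius; CellTiter-Glo added, 10 min room temperature, luminescence read; RLUs scaled between no-cell and DMSO wells.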

[3] = system: MKL-2; assay: as above; settings: MCC and control cell lines, CellTiter-Glo viability, 72 h; series mostly up to 46 µM
How it was run: as §1

[4] = system: UISO; assay: as above; settings: MCC and control cell lines, CellTiter-Glo viability, 72 h; series mostly up to 46 µM
How it was run: as §1

[5] = system: C33A; assay: Primary qHTS to identify gynecologic anti-cancer compounds using libraries of approved drugs and bioactive compounds (AID 1345084); settings: Gynecologic cancer cell panel viability, ATPlite luminescence, 48 h; series mostly up to 57.5 µM; note: nearly all actives have a fitted effect of over 55% in size
How it was run: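 Five-concentration response, 48 h; readout is ATP-driven luciferase luminescence.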

[6] = system: CRL-7250; assay: qHTS assay to identify novel small-molecules to repurpose for Merkel cell carcinoma treatment (AID 1296009); settings: MCC and control cell lines, CellTiter-Glo viability, 72 h; series mostly up to 44.8 µM; note: nearly all actives have a fitted effect of over 60% in size; note: potency is the fitted concentration of half-maximal effect
How it was run: as §1

C=C1C[C@@H]2[C@H](CC[C@]3(C)C(=O)CC[C@@H]23)[C@@]2(C)C=CC(=O)C=C12
max response [1]: -16.4% | Potency [2]: inactive | Potency [3]: 13.3 µM (active) | Potency [4]: inactive | Potency [5]: inactive

CCCNC(=O)NS(=O)(=O)c1ccc(Cl)cc1
outcome [6]: inactive

O=C(c1ccc(OCCN2CCCCC2)cc1)c1c(-c2ccc(O)cc2)sc2cc(O)ccc12
outcome [6]: inactive
